# Source: PubChem
# An excerpt weighted towards active compounds, which were near 8% of everything screened.
# HT1080-NT tox = qHTS for induction of synthetic lethality in tumor cells producing 2HG: qHTS for the HT-1080-NT fibrosarcoma cell line | HT-1080-NT fibrosarcoma viability, CellTiter-Glo ATP luminescence, 48 h | AID 686970, 2013 | hit rate 1.6% among 360,000 | Potency, µM (series often up to 46.1 µM), for inactives: top-dose activity, negative = less viability, usual class: cytotoxic;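 note: NT is the 2HG producing partner of a matched IDH1 knockdown line; 0% = DMSO-treated cells and -100% = media-only wells without cells; nearly all actives have a fitted effect of over 55% in size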
#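 Fibrosarcoma NT cells, 750 per well in 5% FBS RPMI, were exposed to compound for 48 hours. Viability: CellTiter-Glo luminescence.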
# SW480 rerep = A quantitative high throughput screen for small molecules that induce DNA re-replication in SW480 colon adenocarcinoma cells; SW480 DNA re-replication, Hoechst DNA content imaging, 48 h; Potency, µM (top dose mostly 46.1 µM), for inactives: at the top dose re-replication activation, hits mostly activators; hit rate 1.8% among 340,000; AID 624297, 2012; note: % of control where 0% means no effect; nearly all actives have a fitted effect of over 55% in size
#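 Quantitative HTS format with DMSO vehicle controls; 48 hr drug incubation at 37 C, then 40 min Hoechst staining and scanning imager measurement at 405 nm excitation.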
# MCF10A rerep = A quantitative high throughput screen for small molecules that induce DNA re-replication in MCF 10a normal breast cells | Potency, µM (top dose mostly 46.1 µM), for the others: at the top dose activity, positive = re-replication, hits mostly activators | MCF 10A DNA re-replication, Hoechst nuclear intensity, 48 h | hit rate 2.9% among 350,000; note: % of control where 0% means no effect; nearly all actives have a fitted effect of over 50% in size
# KB-V1 MDR tox = qHTS assay for MDR1-selective chemotherapeutics: Primary screen using the drug-selected MDR subline cells KB-V1 | KB-V1 MDR cells viability, CellTiter-Glo, 72 h | Potency, µM (series often up to 46.1 µM), most hits filed as cytotoxic | hit rate 3.4% among 400,000 | AID 1347076, 2019; note: % is set by controls: 0 for no effect and ±100 for the full control effect; nearly all actives have a fitted effect of over 60% in size
#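 Compound-treated KB-V1 multidrug-resistant cells, 72 h, 37 degrees C; viability by CellTiter-Glo. Fitted qHTS curves give the values.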
# KB-3-1 tox = qHTS assay for MDR1-selective chemotherapeutics: Primary screen using the parental adenocarcinoma cell KB-3-1 | Potency, µM (doses to about 46.1 µM), most hits filed as cytotoxic | KB-3-1 viability, CellTiter-Glo ATP luminescence, 72 h | hit rate 1.4% among 400,000; note: % is set by controls: 0 for no effect and ±100 for the full control effect; nearly all actives have a fitted effect of over 60% in size
#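 Luminescent ATP read-out (CellTiter-Glo) measures survival of drug-naive KB-3-1 cells after 72 h compound exposure at 37 °C. Titration series was screened from lowest to highest concentration, with DMSO vehicle plates as background controls.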
# HT1080 IDH1KD tx = qHTS for induction of synthetic lethality in tumor cells producing 2HG: qHTS for the HT-1080-IDH1KD cell line. HT-1080 IDH1 knockdown viability, ATP luminescence, 48 h. Potency, µM (top dose mostly 46.1 µM), for inactives: at the highest dose activity, negative = toxicity, usual class: cytotoxic. hit rate 2% among 360,000;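 note: 0% = DMSO wells and -100% = cell-free medium wells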
#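 Cytotoxicity counter-line: IDH1KD HT-1080, 48 h, CellTiter-Glo. Curves classed by r2, magnitude and activity.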
# The depositor's hits bear a star; i = inactive; ? = inconclusive; . = no result shown; [ ] = dose if it differs, or a comment. Calls come from the whole dose curve; as a rule, active = well fitted curve in the direction sought with a large enough effect; inconclusive = small, poorly fitted or top-dose-only effect, or another doubt; inactive = no such curve, though single readings can be large; an effect the other way counts as inactive or inconclusive. Potency is the fitted concentration of half-maximal effect.
SMILES,HT1080-NT tox,SW480 rerep,MCF10A rerep,KB-V1 MDR tox,KB-3-1 tox,HT1080 IDH1KD tx
CCOC(=O)c1sc2nc(CSc3ccccc3)nc(N3CCC(C(N)=O)CC3)c2c1C,?,0%,?,?,i,23µM*
COc1ccc(S(=O)(=O)N2CCCCCC2)cc1N(C)S(=O)(=O)c1ccc(C)cc1,0%,19%,?,2.6µM*,i,-3%
COC(=O)NC(=S)Nc1ccc(Oc2ccc(Cl)cc2Cl)c(Cl)c1,16µM*,?,?,?,15µM*,21µM*
Cc1cccn2c(=O)c3cc(C(=O)NCc4ccccc4)c(=N)n(CCOCCO)c3nc12,.,.,.,i,i,.
CC(C)(C)OC(=O)N[C@@H](Cc1ccccc1)c1nnc(S(=O)(=O)Cc2cccc(F)c2)o1,?,?,?,18µM*,18µM*,23µM*
CCOC(=O)c1c(NC(=O)COc2ccccc2C#N)sc2c1CC(C)(C)NC2(C)C,-2%,18µM*,?,?,?,-12%
COc1ccc(OC)c(/C=C2\S/C(=N/NC(=O)c3ccc4ccccc4c3)NC2=O)c1,0%,2%,16µM*,i,i,5%
CC(=O)c1ccc(N2CCC(c3cc(-c4ccc(Cl)cc4Cl)n[nH]3)CC2)c([N+](=O)[O-])c1,14µM*,?,?,15µM*,?,?
CCCCCn1c(=N)n(CC(O)COc2cccc(C)c2)c2ccccc21 (stereo not given),.,.,.,?,i,.
COc1ccc(C2c3[nH]c4ccccc4c3CCN2C(=O)c2ccc(=O)n(C)n2)c(F)c1 (stereo not given),?,1%,-15%,i,i,?
Cc1nn(-c2ccccc2)c2c1C(c1ccc([N+](=O)[O-])cc1)N1C(=N2)C(=O)Nc2ccccc21 (stereo not given),-17%,-5%,-4%,18µM*,23µM*,-25%
CC(C)S(=O)(=O)c1csc(NC(=O)Nc2cccc([N+](=O)[O-])c2)c1Cl,-4%,-16%,13%,?,23µM*,16%
CCn1c(N2CCN(C(=S)NC)CC2)nc2ccccc21,5%,-4%,19%,i,i,-21%[9.24 µM]
COCCn1c(-c2ccc(Br)cc2)csc1=Nc1cccnc1,-29%,-7%,1%,?,15µM*,-28%
C/C(=N\NC(=S)NC1CCCCC1)c1ccc(O)cc1,-19%,0%,5%,?,16µM*,-8%
COc1ccc(CNC(=O)c2ccc3c(c2)N(Cc2ccccc2F)C(=O)c2ccccc2S3=O)cc1 (stereo not given),.,.,.,i,i,.
O=C(CCC1CCCC1)Nc1cc(C(F)(F)F)ccc1N1CCOCC1,0%,3.7µM*,-8%,i,i,11%
O=[N+]([O-])c1cccc(C2NCC(c3ccccc3Cl)c3c2[nH]c2ccccc32)c1 (stereo not given),?,?,?,16µM*,i,26µM*
CC(=O)N(c1ccccc1)C1CCCC1,1%,-13%,1%,i,i,0%
Cc1nn2c(=O)cc(COc3ccc(/C=C(\C#N)C(=O)Nc4ccccc4)cc3Cl)nc2s1,.,.,.,?,i,.
C(=C\c1cnc2ccccc2n1)/c1ccc2c(c1)OCO2,.,.,.,i,?,.
O=C1OC(c2cccc([N+](=O)[O-])c2)C2(CCCC2)C(=O)C12CCCCC2 (stereo not given),?,?,?,?,i,16µM*
COc1cc2c(cc1OC)C1Cc3ccc(OC)c(OC)c3CN1CC2 (stereo not given),-3%,-3%,1%,i,i,3%
Cc1ccc(COc2ccccc2-c2cc(C(=O)N/N=C/c3cccnc3)[nH]n2)cc1,?,57%,8.2µM*,?,?,6.5µM*
COCCn1c(=O)[nH]c(=O)c2c(C(F)(F)F)cc(-c3cccs3)nc21,-1%,-7%,9%,i,i,-12%
SMILES,HT1080-NT tox,SW480 rerep,MCF10A rerep,KB-V1 MDR tox,KB-3-1 tox,HT1080 IDH1KD tx
CCOC(=O)N1CCC(NC(=O)c2cc(COc3ccccc3SC)on2)CC1,3%,7%,17%,9.2µM*,i,?
COCc1ccc(O)c2ncccc12,4.6µM*,26%,7.3µM*,12µM*,15µM*,5.8µM*
COc1ccc2cc(CN(CC3CCCO3)C(=S)Nc3ccccc3)c(=O)[nH]c2c1 (stereo not given),26µM*,16µM*,13µM*,21µM*,5.8µM*,15µM*
Cc1ccc(NC(=O)CSc2ccccc2NC(=O)c2cccc(Cl)c2)cc1Cl,3%,.,3%,?,i,12%
O=C(O)CSc1ncnc2sc(-c3ccccc3)cc12,14%,-4%,15%,i,i,11%
CCOc1ccc(N(C(C)C(=O)NCCSc2ccc(Cl)cc2)S(C)(=O)=O)cc1 (stereo not given),.,.,.,i,?,.
CC(=C/c1ccccc1)/C=N/NC(=O)c1ccc2nc[nH]c2c1,10%,-1%,?,i,i,14%
CCCN(CCC)C(=O)c1ccccc1C(=O)N(CCC)CCC,-3%,-5%,-1%,8.2µM*,i,0%
C=CCOc1c(/C=N\NC(N)=O)cccc1OC,-5%,?,12%,i,i,2%
CCOC(=O)c1c2ccc(OCC(=O)NN)cc2n2ccccc12,-28%,-11%,16µM*,i,?,?
CNc1ccc(Br)cc(C(=O)/C=C/c2cccc(OC)c2)c1=O,?,?,18µM*,?,?,?
CCOC(=O)C1CCCN(C(=S)Nc2ccc(Nc3ccccc3)cc2)C1 (stereo not given),-16%,-10%,2%,i,i,-2%
C/C(CC(=O)Nc1ccc(OCc2ccccc2)cc1)=N\NC(=O)C(=O)Nc1cccc(C)c1,-1%,-60%,15µM*,?,?,-15%
COc1cc(C2SCC(=O)N2Cc2ccccc2)ccc1O (stereo not given),2%,?,4%,i,i,1%
